# Reference: ChEMBL document CHEMBL3988442, “University of Dundee, Small-Polar-MMV Screening Library” (2021)
# Screen size: about 48,000 compounds; about 13,000 (27%) showed an effect of 50% or more. Some of the results follow.
# Tested on: Wolbachia pipientis
# Assay: Anti-Wolbachia Cell-Based Screen
# Format: functional
# Set-up: scale not given: in the data most compounds retested in dose-response had high values
# Details: 5 µM
row,SMILES,Percent Effect [%]
1,Cc1cnn(C2CCCN(C(=O)CCc3nccs3)C2)c1 (centres undefined),-0.76
2,CCCC1CCCN(C(=O)Nc2cccnc2OC)CC1 (centres undefined),9.171
3,COCCC1(C(=O)O)CCCN(CCc2ccccc2)C1 (centres undefined),-4.304
4,CCc1ccsc1C(=O)N1CCCC(c2noc(C)n2)C1 (centres undefined),-6.826
5,Cn1cccc1C(=O)N1C[C@@H]2CCCO[C@@H]2[C@H](N2CCOCC2)C1,10.78
6,COc1ccc(CN2C[C@H](O)C[C@H]2c2nc(-c3ccccc3)no2)cc1,10.67
7,Cc1nc(CCN(C)C(=O)C2COc3ccccc3C2)no1 (centres undefined),-0.4164
8,Cc1nc2ccc(C(=O)N(CCC#N)CCC#N)cc2nc1C,-2.079
9,CSc1ccc(CNc2n[nH]c(C)n2)cc1,110
10,CC(C)c1ccc(-c2nonc2N)cc1,135.4
11,Cc1nc(N2CCN(C(=O)c3ccc(O)cc3)CC2)c2cnn(C)c2n1,3.35
12,COC1CCN(C(=O)Nc2ccccc2)CC(=O)N(C)c2ccccc21 (centres undefined),112.2
13,C=C(C)COc1cccc(CNCc2nc3ccccc3c(=O)[nH]2)c1,-21.19
14,CCOc1ccc(CN2CCC3(CC2)CNC(=O)C3)cn1,-1.206
15,CN(Cc1nc2ccccc2n1C)CC1CCCN1c1cccnn1 (centres undefined),-5.038
16,Cc1ccsc1CNC(=O)c1ccc(N2CCNC2=O)cc1,1.647
17,Cc1ccc(CN(C)C(=O)CN2CCCCC2Cn2cncn2)cc1 (centres undefined),-11.49
18,CCOCC(O)CN1CCN(C(=O)c2cc(Cl)ccc2F)CC1 (centres undefined),107.8
19,CC(O)CN1CCC(CN(C)Cc2ccc(C#N)cc2F)CC1 (centres undefined),-14.31
20,O=S(=O)(Nc1ccon1)c1cc(Cl)cc2c1OCC2,4.815
21,O=C1CC2(CCN(c3nncs3)C2)CN1c1ccc2c(c1)OCCO2 (centres undefined),105.6
22,Cc1ccccc1OCCC(=O)OC(C)C(=O)Nc1sccc1C(N)=O (centres undefined),15.81
23,Cc1cnc(CN(C)C2CCN(Cc3nnc(C4CC4)o3)C2)o1 (centres undefined),131.1
24,Fc1ccc(-c2nnc(CN3CCCC(Cn4cncn4)C3)o2)cc1 (centres undefined),112.2
25,CCCn1cnc2c1CN(S(=O)(=O)c1ccc(F)cc1)[C@H](C(=O)OC)C2,-2.883

row,SMILES,Percent Effect [%]
1,Cc1cc(N(C)CCCn2cccn2)nc(-c2cccnc2)n1,95.65
2,c1ccc(-c2cc(CN3C[C@@H]4CC[C@H](C3)N(CC3CCC3)C4)on2)cc1,10.47
3,CNCC(=O)N1CCCC(c2cccc(Nc3nc(C)cc(C)n3)n2)C1 (centres undefined),-17.94
4,O=C(NCC(c1cccs1)N1CCOCC1)c1ccc(F)cc1Cl (centres undefined),-4.405
5,CCN(C)c1ncnc2c1CCN(C(=O)N1CCCC1)CC2.O=C(O)C(F)(F)F,-2.138
6,COCC(=O)N1CCO[C@]2(CCC[C@H]2COC)C1,106.8
7,O=C(CNC1CCc2ncnn2C1)N(C1=CCCCC1)C1CC1 (centres undefined),-15.4
8,CCC(=O)N1CCc2nc(N3CCOCC3)nc(N(C)C)c2CC1,-3.249
9,COC(=O)C(NC(=O)c1ccc(NC2CC2)nc1)c1ccccc1 (centres undefined),-0.3075
10,CCN(CC)C(=O)c1ccc(Cl)c(NC(=O)c2cc(C(C)C)on2)c1,105.3
11,Cc1nccn1CCC(=O)N1CCCN(c2ccccc2)CC1,21.45
12,COc1ccc(CN(C)[C@@H]2CN(C(=O)c3cnn(C)c3)C[C@H]2O)cc1,88.16
13,Cc1n[nH]cc1CNCC(O)c1ccc(F)c(F)c1.Cl (centres undefined),-9.621
14,COCC(=O)N1CCCN(C(=O)C2Cc3ccccc3CN2C)CC1 (centres undefined),-0.0278
15,Cc1cnc(CN(Cc2ccc(C#N)cc2F)C2CCN(C)C2)o1 (centres undefined),0.7186
16,CN(Cc1ccccn1)CC1CCCN1c1cccnn1 (centres undefined),130
17,CC(C)CNC(=O)C1=NOC2(CCN(Cc3ccoc3)C2)C1 (centres undefined),98.99
18,CC(C)CNC(=O)c1ccc(NC(=O)NC(C)c2ccccn2)cc1 (centres undefined),-15.83
19,CS(=O)(=O)c1ccc(OCCNCc2ccc(F)cc2)cc1,-11.24
20,Cc1nn(CC(=O)N2CCN(Cc3cn(C)nc3C)CC2)cc1Br,147.4
21,COc1c(C)cnc(CNC(=O)c2cc(C)nc3onc(C)c23)c1C,-1.817
22,Cc1cc(C)cc(C(C(=O)O)N(C)CCCN2CCOCC2)c1 (centres undefined),10.88
23,COc1ccc(CNCCc2ccn(-c3ccccc3)n2)cc1O,7.82
24,COc1ccc(SC(C)C(=O)N2CCC(NC(=O)C3CC3)CC2)cc1 (centres undefined),-11.29
25,CS(=O)(=O)NCCCSCc1cccc2cccnc12,-10.2

row,SMILES,Percent Effect [%]
1,Cc1cc(C)cc(CN2C[C@@H]3OCCN(S(=O)(=O)N(C)C)[C@@H]3C2)c1,-1.729
2,O=C(Cc1cccc(F)c1)NCCNCC1CNc2ccnn2C1 (centres undefined),0.2613
3,CN1CCN(C(=O)CCC(=O)c2cccs2)Cc2ccccc21,-12.13
4,Cc1csc(CNC(=O)NC2CCCN(S(C)(=O)=O)C2)n1 (centres undefined),-1.577
5,Cl.Cl.O=C(NCc1cncc2c1CCN(Cc1ccoc1)C2)C1CC1,-1.129
6,CCSCCC(=O)NCc1cnn(-c2ccc(F)cc2F)c1,1.546
7,Cc1c(C)n(Cc2ccccn2)c2nc3c(c(N)c12)CCCC3,5.52
8,Cn1cc(CNC2CCc3ncnn3C2)c(-c2ccncc2)n1 (centres undefined),11.86
9,Cc1ccc2nc(C3CCCN3Cc3csc(C)n3)[nH]c2c1 (centres undefined),2.616
10,CN(C)C(=O)COC[C@]12COC[C@H]1CN(Cc1ccccc1)C2.O=C(O)C(F)(F)F,108.4
11,CCCc1nc(C)cc(N2CCC3(CCC(=O)N(CCO)C3)CC2)n1,3.34
12,COc1ccc(Cl)cc1NC(=O)CCNc1ccc(C#N)cn1,-1.327
13,CN(C(=O)c1cc(F)ccc1F)[C@@H]1CC[C@@H](O)[C@@H]1O,103
14,Cc1nn(C)c(C)c1CN(C)C(=O)C1COc2ccccc2C1 (centres undefined),-11.47
15,O=C(CCc1nnc2ccccn2c1=O)NCc1ccc2c(c1)OCO2,110.3
16,CN(C)C(=O)COCC1CN(CC2CCOCC2)Cc2ncn(C)c21 (centres undefined),99.32
17,O=C(CCc1c[nH]cn1)N1CC[C@@H](c2ccc3ccccc3c2)[C@H](O)C1,-1.023
18,CCN(CC)C(=O)CNC(=O)c1cnc(-c2ccccc2)nc1,0.8892
19,O=C(NCCN1CCOCC1)c1ccn(-c2ccccc2F)n1,7.854
20,Cc1cnc(NC(=O)c2ccc(-n3ncc(C#N)c3N)cc2)s1,-16.88
21,CCn1nnnc1-c1cccc(NC(=O)CCc2cnn(C)c2)c1,-3.137
22,Cc1csc(CNC(=O)N2CCCC(c3nncn3C)C2)n1 (centres undefined),102.5
23,Cc1nc(CN2CCN(C(=O)c3sccc3C)CC2)cs1,154.8
24,CN1CCN2CCN(C(=O)c3cc4ncc(CCO)cn4n3)CC2C1 (centres undefined),-4.032
